Screening results deposited in PubChem by several laboratories.
An excerpt weighted towards active compounds, which were near 9.3% of everything screened.
Abs 340nm: compound absorbs light at 340 nm; compound absorbance at 340 nm, fold over control; fold change at 10 µM; 65,000 tested, under 10 active; AID 708;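 active means at 10 µM dose, initial 340 nm absorbance at least 2 fold that of control wells; inactive means change under 2 fold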;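 further: initial absorbance extrapolated from kinetic A340 decline of NADH oxidation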
M1 antagonist: M1 muscarinic receptor (rat) antagonism; B-score at 10 µM; AID 628; hit rate 3.4% among 64,000; CHO-M1 cells, Fluo-4 calcium, ACh EC80 antagonist mode; hits give low values;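 active means calcium fluorescence response, raw or row-and-column corrected B-score, differing from the plate sample mean either way at a set confidence level, mostly lower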
Target sequence (P08482 whole entry, looked up): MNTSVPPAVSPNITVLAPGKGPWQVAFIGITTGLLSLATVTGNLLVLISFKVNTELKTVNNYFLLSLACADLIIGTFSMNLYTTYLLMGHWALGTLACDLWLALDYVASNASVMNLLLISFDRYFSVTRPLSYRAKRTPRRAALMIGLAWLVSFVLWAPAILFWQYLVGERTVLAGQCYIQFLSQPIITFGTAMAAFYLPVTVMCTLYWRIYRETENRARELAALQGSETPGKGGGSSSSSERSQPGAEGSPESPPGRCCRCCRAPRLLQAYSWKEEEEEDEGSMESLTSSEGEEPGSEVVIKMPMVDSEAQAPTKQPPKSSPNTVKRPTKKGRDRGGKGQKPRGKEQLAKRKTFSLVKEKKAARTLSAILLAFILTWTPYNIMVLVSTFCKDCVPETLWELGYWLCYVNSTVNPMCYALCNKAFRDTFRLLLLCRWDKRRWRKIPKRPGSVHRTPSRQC
NADH coupling: blocks coupling enzymes of NAD/NADH assays. coupled PK/LDH NADH assays, four targets. IC50, µM (top dose mostly 10 µM), inactives show at the highest dose inhibition. hit rate 0.02% among 65,000;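 active means single-dose screening hits from any of four coupled enzyme assays that gave an IC50 when retested across doses; inconclusive means no clear call, values can overlap the other calls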;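 further: the DPM-DC format reads NADH fluorescence rather than 340 nm absorbance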
Htt clearance: compounds clearing mutant huntingtin protein | HeLa Exon1htt(103Q)mCFP, aggregate imaging; zero = plate's median compound well | AID 853 | inhibition, % at 1.5 µM | hit rate 0.42% among 47,000;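 active means inhibition of aggregate fluorescence above about 70%, also judged a hit by eye on the cell image, limit read from the data, passing the limit was not always enough; inconclusive means no rule stated for this call; inactive means not judged a hit on image review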;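 further: cells exposed to compound for three days before fixation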
M1 ag: activates the M1 muscarinic receptor; CHO-M1 cells, Fluo-4 calcium fluorescence, agonist mode; hits give high values; B-score at 10 µM; hit rate 3% among 64,000; AID 626;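 active means fluorescence rise, raw or as B-score row- and column-corrected plate score, outside the 99.7% band of its plate's samples, either direction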
Autofluor 339: intrinsic fluorescence of library compounds, ex339/em460 – biochemical, MLSMR library, data from DPM-DC assay, artefact control, profiling panel | compound autofluorescence, ex339/em460 nm, NADH buffer; hits give high values; 1 = no-compound wells, NADH background | fluorescence fold increase at 10 µM | hit rate 5.5% among 65,000 | AID 709;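 active means at 10 µM, mean starting fluorescence two-fold or more over control wells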;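 further: signal is the first read of a kinetic run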
M1 agonist conf: rat M1 muscarinic agonism, confirmation | shares compounds with M1 ag | CHO-M1 cells, Fluo-4 calcium fluorescence, agonist mode; actives lie on both sides | fluorescence change (max-min) at 10 µM | hit rate 19% among 1,700 | AID 1488;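 active means fluorescence change differs from the solvent-only DMSO control mean at a set confidence level in both duplicate runs; inconclusive means differs from solvent-only control mean in just one of two runs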;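 further: an EC20 dose of acetylcholine follows compound addition during the same imaging run; raw fluorescence intensity difference in instrument units with no normalization to controls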
M4 agonist ctr: counter-screen for M1 agonists: activity at rat M4 receptor; AID 1741; fluorescence change (max-min) at 10 µM; hit rate 9% among 1,700; shares compounds with M1 ag; CHO M4/Gqi5 cells, Fluo-4 calcium fluorescence, agonist mode; actives lie on both sides;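 active means fluorescence change differing from the plate's solvent-only control wells at 99.7% confidence in both duplicates, whether higher or lower; inconclusive means differs from solvent controls in only one of two duplicates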
* marks the source's active call; other numbers are inactive results.

`CCC1CCCCN1S(=O)(=O)c1ccc(S(=O)(=O)N(Cc2cccs2)C2CC2)cc1` (configuration not stated) gave Abs 340nm 1, M1 antagonist -1.9*, NADH coupling 5%, Htt clearance 34, M1 ag 9.7*, Autofluor 339 1, M1 agonist conf -31* and M4 agonist ctr -72*.
`CCOc1ccc2[nH]c(C)c(CN3CCOCC3)c(=O)c2c1` gave Abs 340nm 1.1, M1 antagonist -0.28, NADH coupling 13%, Htt clearance -63, M1 ag 0.51 and Autofluor 339 1.6.
For COc1ccc(-c2c(C)nn3c(N4CCN(Cc5ccccc5)CC4)cc(C)nc23)cc1OC the results were Abs 340nm 1.1, M1 antagonist -0.8, NADH coupling 5%, M1 ag 0.2 and Autofluor 339 1.1.
COc1ccc(S(=O)(=O)N2CCN(C3CCCCCCC3)CC2)cc1 was read as Abs 340nm 0.99, M1 antagonist -0.025, NADH coupling 5%, M1 ag 0.59 and Autofluor 339 1.
`CCNC(=O)CSc1nc2cc(OC)c(OC)cc2c(=O)n1CCC1=CCCCC1` gave Abs 340nm 1, M1 antagonist 0.26, NADH coupling 7%, M1 ag 0.29 and Autofluor 339 1.1.
Screening CCOC(=O)c1sc(NC(=O)CSc2nc(-c3ccco3)cc(C(F)(F)F)n2)c(C(=O)OC(C)C)c1C returned Htt clearance -22.
Screening CCOC(=O)C1CCN(C(=O)CSCc2nc(-c3ccc(OCC)cc3)oc2C)CC1 returned Abs 340nm 0.97, M1 antagonist -1.6, NADH coupling 6%, M1 ag 5.1*, Autofluor 339 1.1, M1 agonist conf -11 and M4 agonist ctr inconclusive.
For CSc1ccccc1NC(=O)CN(c1ccccc1)S(=O)(=O)N(C)C the results were Abs 340nm 0.99, M1 antagonist 0.63, NADH coupling 4%, M1 ag 0.58 and Autofluor 339 1.
Screening CCOC(=O)C1CCN(C(=O)Cn2cc(C(=O)C3CC3)c3ccccc32)CC1 returned Abs 340nm 1.1, M1 antagonist -0.36, NADH coupling 6%, Htt clearance 41, M1 ag 0.44 and Autofluor 339 1.1.
Screening CN1CCN(C(=O)c2ccccc2-c2ccccc2C(=O)O)CC1 returned Abs 340nm 1, M1 antagonist 0.81, NADH coupling 4%, Htt clearance -15, M1 ag 0.018 and Autofluor 339 1.1.
COc1cccc(NC(=O)CSCc2n[nH]c(=O)[nH]2)c1 was read as Abs 340nm 1.1, M1 antagonist -0.34, NADH coupling 8%, Htt clearance -18, M1 ag 0.66 and Autofluor 339 1.1.
Screening O=C1CCCC2=C1C(c1ccsc1)CC(=O)N2c1ccccc1 (configuration not stated) returned Abs 340nm 0.99, M1 antagonist -0.045, NADH coupling 1%, Htt clearance 23, M1 ag 0.65 and Autofluor 339 1.
For COC(=O)c1[nH]c2ccccc2c1NC(=O)CN1CCN(C/C=C/c2ccccc2)CC1 the results were Abs 340nm 1, M1 antagonist -2.2, NADH coupling 9%, Htt clearance -15, M1 ag -0.074 and Autofluor 339 1.8.
COc1ccc2c(c1OC)C(=O)N1c3ccccc3C(=O)N(c3ccccc3)C21 (configuration not stated) was read as Abs 340nm 1.1, M1 antagonist -1.3, NADH coupling 4%, M1 ag 13*, Autofluor 339 1.1, M1 agonist conf inconclusive and M4 agonist ctr -37.
Screening COc1cc(NS(=O)(=O)c2ccc(C)cc2C)cc(OC)c1OC returned Abs 340nm 1, M1 antagonist -1.3, NADH coupling 13%, Htt clearance 43, M1 ag 4.1*, Autofluor 339 1.1, M1 agonist conf inconclusive and M4 agonist ctr -54.
`Cc1nn(Cc2ccc(Cl)c(Cl)c2)c(C)c1NC(=O)c1cc(-c2ccc3c(c2)OCO3)on1` gave Abs 340nm 1, M1 antagonist -1.9, NADH coupling 6%, M1 ag 4.1*, Autofluor 339 1.1, M1 agonist conf 31 and M4 agonist ctr -11.
CCCCCn1c(CNC(=O)c2cccs2)nc2ccccc21 was read as Abs 340nm 0.97, M1 antagonist 0.19, NADH coupling 2%, M1 ag 0.045 and Autofluor 339 1.1.
For Cc1cc(NC(=O)CSc2cn(CCNC(=O)c3ccc(F)cc3)c3ccccc23)no1 the results were Abs 340nm 0.99, M1 antagonist -0.44, NADH coupling 3%, Htt clearance 4, M1 ag 4.2*, Autofluor 339 1.1, M1 agonist conf -12 and M4 agonist ctr -15.
`O=C(Cc1cn2ccsc2n1)Nc1nc2c(s1)CCCC2` gave Abs 340nm 1, M1 antagonist -0.37, NADH coupling 3%, Htt clearance -26, M1 ag -1.4 and Autofluor 339 1.1.
`O=C(c1cc(-c2ccncc2)nc2ccc(Cl)cc12)N1CCN(C(=O)C2CCCO2)CC1` (configuration not stated) gave Abs 340nm 1.1, M1 antagonist -0.26, NADH coupling 8%, Htt clearance -92, M1 ag 2.9*, Autofluor 339 1.1, M1 agonist conf -29 and M4 agonist ctr -48.
Screening COc1cc2c(cc1OC)C(COc1ccc(F)cc1)N(C(=O)c1ccco1)CC2 (configuration not stated) returned Abs 340nm 0.99, M1 antagonist -1.2, NADH coupling 6%, M1 ag 7.9*, Autofluor 339 1.1, M1 agonist conf -2.1 and M4 agonist ctr -15.
For COc1ccc(-c2noc(Cc3cccs3)n2)cc1 the results were Abs 340nm 1, M1 antagonist 0.33, NADH coupling 5%, M1 ag 5.3*, Autofluor 339 1.1, M1 agonist conf -17 and M4 agonist ctr inconclusive.
For CCOC(=O)C1CCCN(c2ncnc3c2cnn3-c2cccc(C)c2)C1 (configuration not stated) the results were Abs 340nm 1, M1 antagonist -2.2*, NADH coupling 5%, M1 ag 33*, Autofluor 339 1.1, M1 agonist conf 282* and M4 agonist ctr -27.
For CCc1nc(SCC(=O)N2CCC(C)CC2)c2c(=O)n(C)c(=O)n(C)c2n1 the results were Abs 340nm 1, M1 antagonist -3.5*, NADH coupling 1%, M1 ag 3.4*, Autofluor 339 1.1, M1 agonist conf inconclusive and M4 agonist ctr -24.
